Among all 69,000 compounds or so, about 8,600 (12%) showed an effect of 50% or more. This excerpt belongs to a sample that is enriched for strong results.
What follows are compounds tested on Plasmodium berghei (assay: Screen against P. berghei liver stage (PbLuc), transformed with Luciferase, at 10uM). Details: tested at 10 uM.
Type: functional, HepG2

Structure (SMILES)	INHIBITION
O=C(O)c1cc(NS(=O)(=O)c2ccc(Cl)s2)ccc1N1CCOCC1	20%
Cn1cc(CN2CC[C@H]3O[C@@H](C(=O)NC4CC4)CC[C@H]32)cn1	62.4%
CCc1nc(CN(C)C(=O)c2ccc(OCCCOC)nc2)cs1	82.5%
O=C(O)c1ccc(=O)n(CC(c2ccc(Cl)cc2)N2CCCCCC2)c1 (centres undefined)	10.8%
Cc1cnn(CC2CCCN2C(=O)c2sccc2-n2cnnn2)c1 (centres undefined)	-29.1%
Cc1ccc(-n2ncc(C(=O)N3CCCC3c3cnn(C)c3)c2C)cc1 (centres undefined)	2.3%
CCOc1ccc(C(C)Nc2ncnc3c2CCNC3)cc1OCC (centres undefined)	47.9%
O=C(Cc1ccon1)N1CCc2cc(Br)sc2C1	-28.9%
CC(NC(=O)Nc1cccnc1N1CCCC1)c1ccccn1 (centres undefined)	-17.9%
c1ccc(-c2nn3c(CN4CCOCC4)nnc3s2)nc1	25.9%
CSCc1nc(CNC(=O)c2cnn(C(C)C)c2)cs1	55%
COCCN1CCC(CN(CC2CCCO2)C(=O)C2CCOCC2)CC1 (centres undefined)	29.9%
CCN(C)C[C@H]1CC[C@@H](Cc2ccc3c(cnn3C)c2)O1	58.2%
CCc1nc(CCNC(=O)Nc2cccc(C(=O)NC)c2C)cs1	-12.5%
CCCn1nc(C2CCNCC2)n(Cc2ccccc2)c1=O	26.8%
CN(C)c1cc(C2CCCN(Cc3cnn(C)c3)C2)ccn1 (centres undefined)	3.85%
CC(C)(C(=O)NCC(=O)NC1CC1)c1ccccc1F	19.4%
Cc1cc(NCCSc2nccn2C)n2ncnc2n1	18.2%
O=c1[nH]c(-c2ccccn2)nc2c1CCN(Cc1cccc(O)c1)C2	11.1%
Cc1nc(C2CCCN(C(=O)C3=NN(C(C)C)C(=O)CC3)C2)no1 (centres undefined)	58.3%
CN1CC(C(=O)NCCOc2ccc3c(c2)OCO3)CC1=O (centres undefined)	16.9%
Cc1nccn1CC1CCCN(S(=O)(=O)c2cnn(C)c2)C1 (centres undefined)	42.5%
Cc1cc(CN2CCN(C(=O)CCc3cccs3)CC2)on1	-9.08%
CC1c2ncc(COc3cccnc3)n2CCN1C(=O)C1=CCCCC1 (centres undefined)	-6.23%
Cn1c(C2CC2)nc2c1CCN(CC(=O)Nc1ccncc1)C2	-31.5%
COc1ccccc1CN1CC[C@]2(C[C@@H](OCC(=O)N(C)C)CO2)C1	24.9%
CC(C)OCCOCc1cccc(NC(=O)NCc2ccccn2)c1	0.139%

Structure (SMILES)	INHIBITION
Cc1ccc(N2CCCC3(COCCN(c4ccccn4)C3)C2)nn1 (centres undefined)	17.2%
Cc1ccc(C(=O)Nc2cc(C(N)=O)ccc2CN(C)C)cc1Cl	16.4%
CNS(=O)(=O)c1cccc(CNc2cc(C(F)(F)F)ccn2)c1	45.4%
Cc1cccc(-c2nc(CN3CCCC3Cn3cc(C)cn3)no2)c1 (centres undefined)	83.2%
O=C1COC2(CCN(Cc3cccs3)CC2)CN1c1ccsc1	21.1%
N#Cc1ccc(CN(CC(N)=O)C2CCCC2)cc1	90.2%
Clc1ccccc1OCCc1cc(C2CCNC2)n[nH]1 (centres undefined)	-57.4%
CCC[C@H]1CN(Cc2cc(C#N)n(C)c2C)C[C@@H]1NS(=O)(=O)CC	61.8%
Cc1cs/c(=N\C(=O)c2c3c(nc4onc(C)c24)CCC3)[nH]1	24.1%
Cc1ccc(C(=O)N2CCc3c(COCC4CC4)cncc3C2)o1	88.2%
O=C(NCc1cccnc1-n1cncn1)c1ccc2c(c1)CCO2	-0.113%
O=C([C@@H]1COC[C@H]2CN(C3CCOCC3)C[C@H]21)N1CCCCO1	-3.1%
Cc1cccc(CN2CCc3c(nc(N4CCCCC4C)[nH]c3=O)C2)n1 (centres undefined)	18.2%
Cc1nc(CN(C)C2CCN(Cc3nnc(C4CC4)o3)C2)no1 (centres undefined)	-55.4%
CCn1nc(C)c2c1cnn2CCNS(=O)(=O)c1ccccc1	-22.2%
O=C(c1ccncc1)N1CCCC1c1cccc(Br)c1 (centres undefined)	15.1%
COc1ncccc1CN1Cc2nccn2CC(Cn2cccn2)C1 (centres undefined)	24.9%
CC(C)C1CN(C(=O)c2ccn(C)c(=O)c2)c2ccccc2N1 (centres undefined)	-36.7%
CC(C(=O)NCc1ccnc(N2CCCCCC2)c1)n1cccn1 (centres undefined)	-39.6%
Cn1cnc(S(=O)(=O)NCC(C)(O)c2ccc3c(c2)OCO3)c1 (centres undefined)	52.5%
O=S(=O)(NCC1OCCc2cn(CC3CCOCC3)nc21)C1CC1 (centres undefined)	29.8%
Cc1cc(C(=O)N2CCC3(CCC(=O)N(CC(N)=O)C3)CC2)ccc1O	-64.3%
CC(=O)NCC(=O)N1CCC2(COCc3c(C)nc(N(C)C)nc32)C1 (centres undefined)	-13.2%
CN(C)C(=O)CN1C[C@H]2CN(Cc3cccc(F)c3)C(=O)[C@H]2C1	25.2%
Brc1cccc(-c2noc(CN3CCOCC3)n2)c1	43.3%
O=C(Nc1ccc(Br)cc1F)c1ccc(N2CCOCC2)nn1	52.3%
O=C(c1ncccn1)N1C[C@H]2CCC[C@@]2(COCc2ccncc2)C1	-15.8%

Source: ChEMBL document CHEMBL4513216, “Probing the Open Global Health Chemical Diversity Library for Multistage-Active Starting Points for Next-Generation Antimalarials” (ACS Infect Dis, 2020)
